Shown are actives, neighbours in structure and some others; about 27% of the full set was active somewhere.
sEH inhibitor: soluble epoxide hydrolase (human) inhibition | recombinant human sEH enzymatic activity assay | hit rate 0.34% among 91,000 | inhibition, % at 2 µM | P34913; in the data active = inhibition above about 80%
sEH act: increases human soluble epoxide hydrolase activity; hit rate 0.04% among 91,000; activation, % at 2 µM; P34913; purified human sEH enzymatic activity, activator screen; in the data active = activation above about 37%
CYP2C19 inhib: blocks human cytochrome P450 2C19 | P33261 | CYP2C19 Supersomes, luciferin-H EGE luminescence, 30 min | inhibition, % at 5 µM | hit rate 21% among 96,000;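 active = CYP2C19 inhibition above a set limit at 5 µM in the primary screen, cut at about 50% in these data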
CYP2C9 inhib: human CYP2C9 inhibition | P11712 | CYP2C9 Supersomes, luciferin-H conversion, luminescence | inhibition, % at 5 µM | hit rate 20% among 96,000;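 active = blocking of liver enzyme CYP2C9 beyond about 50% at 5 µM, limit read from the data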
Target sequence (P11712 whole entry, looked up): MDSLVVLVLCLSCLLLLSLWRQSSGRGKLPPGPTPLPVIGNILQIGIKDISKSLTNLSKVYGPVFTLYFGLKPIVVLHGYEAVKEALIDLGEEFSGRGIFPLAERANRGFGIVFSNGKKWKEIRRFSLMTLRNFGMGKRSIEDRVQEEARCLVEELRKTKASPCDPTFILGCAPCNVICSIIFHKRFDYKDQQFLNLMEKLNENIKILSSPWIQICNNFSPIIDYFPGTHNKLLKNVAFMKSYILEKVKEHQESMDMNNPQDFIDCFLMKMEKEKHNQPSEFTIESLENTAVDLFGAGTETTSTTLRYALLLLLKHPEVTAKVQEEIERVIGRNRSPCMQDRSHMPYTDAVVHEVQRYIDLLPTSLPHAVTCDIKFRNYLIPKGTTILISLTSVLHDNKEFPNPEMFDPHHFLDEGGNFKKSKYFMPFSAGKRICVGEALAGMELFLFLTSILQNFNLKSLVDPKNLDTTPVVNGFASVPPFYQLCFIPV
CYP2C9 act: activators of human CYP2C9; activation factor at 5 µM; AID 1024; hit rate 1.4% among 96,000; recombinant CYP2C9, luciferin-H conversion, luminescence; stronger effect = higher value; factor 1 = untreated enzyme, 0 = blocked;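 active = activation factor of 2 or more for CYP2C9 at a 5 µM dose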
CYP2C19 activ: cytochrome P450 2C19 (human) activation; P33261; recombinant CYP2C19, luciferin-H EGE luminescence; stronger effect = higher value; 0 = fully inhibited enzyme, 1 = untreated enzyme; activation factor at 5 µM; 96,000 tested, under 10 active;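 active = activation factor of at least 2 at 5 µM in the primary screen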
Numbers stand for hits; – = inactive; · = not tested or not shown.

SMILES	sEH inhibitor	sEH act	CYP2C19 inhib	CYP2C9 inhib	CYP2C9 act	CYP2C19 activ
O=C(CCNS(=O)(=O)c1cccs1)NCc1ccco1	–	–	–	–	–	–
CCOC(=O)c1c(C)[nH]c(C(=O)COC(=O)C2(C)CC2(Cl)Cl)c1C (stereo unspecified)	–	–	–	99	–	–
COc1cccc(N2C(=O)CC(N3CCC(C(N)=O)(N4CCCCC4)CC3)C2=O)c1 (stereo unspecified)	–	–	·	·	·	·
O=C(CSCc1ccccc1)N1CCN(c2cccc(C(F)(F)F)c2)CC1	–	–	86	93	–	–
COc1ccc(Cn2c(=O)[nH]c3cc(C(=O)N4CCN(Cc5ccccc5)CC4)ccc3c2=O)cc1	·	·	64	75	–	–
O=C(COc1cccc(C(F)(F)F)c1)Nc1ccc(S(=O)(=O)N2CCCC2)cc1	–	–	–	–	–	–
c1ccc(-n2cnc3cc(NCc4ccncc4)ccc32)cc1	–	–	99	94	–	–
O=P(COc1ccccc1)(c1ccccc1)c1ccccc1	–	–	–	71.8	–	–
Clc1ccc2c(c1)C(c1cccs1)=NNC(c1cccnc1)=N2	–	–	–	68	–	–
CCCn1c(SCc2cc(=O)oc3ccc4ccccc4c23)n[nH]c1=O	·	·	78	84	–	–
COc1ccccc1N=C1SC(C(=O)Nc2ccc(F)cc2)CC(=O)N1C (stereo unspecified)	–	–	·	·	·	·
COc1ccc(CCNc2nc(N3CCOCC3)nc(N3CCOCC3)n2)cc1OC	–	–	–	–	–	–
CCOC(=O)N1CCN(C(=O)CSc2nnc(COc3ccc(Cl)cc3)o2)CC1	·	·	–	–	–	–
O=C1NNC(=O)C2C3C=CC(C4CC34)C12 (stereo unspecified)	–	–	–	–	–	–
CCC(=O)Nc1ccc2c(c1)C(=O)c1ccccc1C2=O	–	–	–	58	–	–
Cc1cc(C(=O)N2CCc3ccccc32)n(-c2ccccc2)n1	·	·	75	68	–	–
Cc1ccc(-n2c(CSc3nc(C)cc(C)n3)nnc2SCC(=O)NCc2ccco2)cc1	–	–	–	–	–	–
O=C(CC(c1ccccc1)c1cc(Br)ccc1O)NCc1ccco1 (stereo unspecified)	–	–	99	99	–	–
CC1Cc2ccccc2N1c1ncnc2c1nnn2Cc1ccccc1 (stereo unspecified)	–	–	–	64.7	–	–
COC(=O)C1C(O)=C(C=NCc2ccccc2)C(=O)CC1(C)C (stereo unspecified)	–	–	–	–	–	–
O=C(COC(=O)C1(c2ccc(F)cc2)CCCC1)N1CCN(C(=O)c2ccco2)CC1	–	–	73	82	–	–
O=C(NC1CCCc2ccccc21)C1CCN(S(=O)(=O)c2cccc3nsnc23)CC1 (stereo unspecified)	–	–	–	–	–	–
C(=C\c1ccccc1)/CSc1nnc(-c2ccncc2)n1Cc1ccco1	·	·	88.7	–	–	–
COc1ccc(Cn2ccnc2)cc1Br	–	–	92	88	–	–
CCOc1cc(CNc2cccc3ccccc23)cc(Br)c1OCC(=O)NC(C)(C)C	–	–	65.4	69.8	–	–
SMILES	sEH inhibitor	sEH act	CYP2C19 inhib	CYP2C9 inhib	CYP2C9 act	CYP2C19 activ
CCN(CC)S(=O)(=O)c1ccc(Cl)c(OC)c1	–	–	89.2	–	2.4	–
CC(O)c1nc2ccccc2n1Cc1nnc(-c2ccc(Cl)cc2)o1 (stereo unspecified)	·	·	66.4	–	–	–
CCCCOC(=O)n1c(=O)oc2ccccc21	–	–	–	–	–	–
COc1ccccc1CN(CC(=O)NCc1ccc2c(c1)OCO2)C(=O)c1ccc2c(c1)OCCO2	–	–	·	·	·	·
O=C(c1ccccc1Sc1cccc2ccccc12)N1CCOCC1	–	–	·	·	·	·
Cc1cc(NCCCN2CCOCC2)n2ncc(-c3ccccc3)c2n1	–	–	–	87.7	–	–
CCn1c(SCC(=O)N2CCN(c3ccccc3)CC2)nnc1-c1c[nH]c2ccccc12	·	·	64	–	–	–
COc1ccc(N2C(=O)CS/C2=C\[N+](=O)[O-])cc1	–	–	–	–	–	–
CN(C)CCCNC(=O)CCC1CCCCC1	–	–	–	–	–	–
CCO/N=C(\C)c1c(O)c(CC)c(-c2ccccc2)n(-c2ccccc2)c1=O	–	–	·	·	·	·
COC(=O)c1cc(OC)c(OC)cc1NC(=O)c1ccc(C)cc1	–	–	–	50.8	–	–
Cc1ccccc1NC(=O)CSc1nc2c(c(-c3ccco3)c1C#N)CCCC2	–	–	–	–	–	–
COC(=O)c1c(CSc2cccc(C)c2)noc1C(=O)NCc1ccco1	–	–	81.6	77.8	–	–
CCC12CN3CC(CC)(CN(C1)C3c1ccc(OC(C)C)cc1)C2=O (stereo unspecified)	–	–	–	–	–	–
Cc1ccc(NCc2nnc(SCC(=O)c3ccccc3)n2Cc2ccco2)c(C)c1	–	–	84.1	80.9	–	–
COC(=O)c1cc2sc(Cl)cc2n1CC(=O)Nc1cccc(SC)c1	–	–	–	75	–	–
COc1ccccc1C1c2c(oc3ccc(Cl)cc3c2=O)C(=O)N1c1cc(C)on1 (stereo unspecified)	–	–	·	·	·	·
CS(=O)(=O)N1CCc2cc(-c3csc(NC(=O)Cc4cccs4)n3)ccc21	–	–	90	83	–	–
Cc1cccc(S(=O)(=O)C(C#N)c2nc3ccccc3nc2N2CCCC2)c1 (stereo unspecified)	–	–	–	–	–	–
CC(C)(C)C(=O)Nc1ccc(N2CCCC2)cc1	–	–	–	–	–	–
COc1ccc(C)cc1S(=O)(=O)N(CC(N)=O)Cc1ccccc1	–	–	99	–	–	–
C/C(N)=C(/C#N)C(=O)COC(=O)CCS(=O)(=O)c1ccccc1	–	–	–	–	–	–
Cc1ccc(C)c(C2=CSC3=NS(=O)(=O)CCN23)c1	–	–	–	–	–	–
CCc1cc(=O)oc2c(C)c(OCC(=O)N3CCCc4ccccc43)ccc12	–	–	66	94	–	–
C=CCn1c(SCC(=O)Nc2ccccc2OC)nnc1-c1ccco1	–	–	54.1	–	–	–

High-throughput results as filed in PubChem BioAssay.
